Measured values as given in the antibiotic and cytotoxicity screens of Wong et al. (2023).
About 1,500 (3.8%) of roughly 39,000 compounds were called active. This excerpt belongs to a sample that is enriched for actives.

Tested on: HSkMC (human skeletal muscle cells)
Test: cytotoxicity call (relative viability < 0.9)
Settings: 10 µM

| SMILES | cytotoxicity call |
| --- | --- |
| CN(C)CCN1CC2(CCN(C(=O)c3cnccn3)CC2)OCC1=O | inactive |
| COc1ccc(NC(=O)N(C)C[C@@H]2OCCCC[C@H](C)Oc3ccc(NC(=O)Cc4ccccc4)cc3C(=O)N([C@H](C)CO)C[C@@H]2C)cc1 | inactive |
| COc1ccc(NC(=O)Nc2ccc3c(c2)C(=O)N([C@H](C)CO)C[C@H](C)[C@H](CN(C)C(=O)Nc2c(C)noc2C)OCCCC[C@H](C)O3)cc1 | inactive |
| C[C@@H]1CN([C@@H](C)CO)C(=O)c2cc(NS(=O)(=O)c3ccc(F)cc3)ccc2O[C@@H](C)CCCCO[C@@H]1CN(C)C(=O)Nc1ccccc1 | inactive |
| COCC#Cc1ccc2c(c1)O[C@@H](CN(C)S(=O)(=O)c1ccc(F)cc1)[C@@H](C)CN([C@H](C)CO)S2(=O)=O | inactive |
| COc1ccc(S(=O)(=O)N(C)C[C@H]2Oc3ccc(NS(=O)(=O)c4cccs4)cc3CC(=O)N([C@H](C)CO)C[C@@H]2C)cc1 | inactive |
| COc1ccc(S(=O)(=O)Nc2ccc3c(c2)CC(=O)N([C@H](C)CO)C[C@@H](C)[C@H](CN(C)Cc2ccc(Cl)c(Cl)c2)O3)cc1 | inactive |
| O=C1CN(S(=O)(=O)Cc2ccccc2)C[C@@H]2[C@H](c3ccc(C#Cc4cccc(F)c4)cc3)[C@@H](CO)N12 | inactive |
| c1ccc2c(CSc3nc4ccccc4s3)cccc2c1 | inactive |
| C[C@H]1CN(C(=O)N(C)C)CCN1C(=O)N(C)C | inactive |
| COc1ccc(NC(=O)Nc2cccc3c2O[C@@H](CN(C)C(=O)Nc2ccc(C(F)(F)F)cc2)[C@@H](C)CN([C@@H](C)CO)C3=O)cc1 | inactive |
| CO[C@H]1CN(C)C(=O)c2cc(NC(=O)Nc3cccc(Cl)c3)ccc2OC[C@@H](C)N(C(=O)Nc2c(C)noc2C)C[C@H]1C | inactive |
| COc1ccc2c3c([nH]c2c1)[C@@H](CO)N(Cc1ccc(cc1)Cl)C[C@]13CCN(CC1)Cc1nccs1 | inactive |
| C[C@@H]1CCCCO[C@@H](CN(C)CC2CCCCC2)[C@@H](C)CN([C@H](C)CO)C(=O)c2cc(NC(=O)Nc3cccc4ccccc34)ccc2O1 | active |
| COc1ccc(-c2oc3c(CC=C(C)C)c(OC4OC(CO)C(O)C(O)C4O)cc(O)c3c(=O)c2OC2OC(C)C(O)C(O)C2O)cc1 (stereo unspecified) | inactive |
| O=C1O[C@@H](c2ccccc2)[C@@H](c2ccccc2)N2[C@@H](c3ccccc3OCCO)[C@]3(C(=O)Nc4ccc(C#CC5=CCCCC5)cc43)[C@@H](C(=O)O)[C@H]12 | inactive |
| COc1ccc(S(=O)(=O)Nc2ccc3c(c2)C(=O)N([C@@H](C)CO)C[C@@H](C)[C@@H](CN(C)Cc2ccc(Cl)c(Cl)c2)O3)cc1 | active |
| C[C@@H]1CCCCO[C@H](CN(C)C(=O)Nc2cccc3ccccc23)[C@H](C)CN([C@H](C)CO)C(=O)c2cc(NS(=O)(=O)c3ccc(Cl)cc3)ccc2O1 | inactive |
| C[C@@H]1CN([C@H](C)CO)C(=O)c2cc(NS(C)(=O)=O)ccc2O[C@@H]1CN(C)C(=O)NC1CCCCC1 | inactive |
| CC(C)NC(=O)Nc1cccc2c1O[C@H](CN(C)S(=O)(=O)c1ccccc1)[C@H](C)CN([C@H](C)CO)C2=O | inactive |
| COc1ccc(S(=O)(=O)Nc2cccc3c2O[C@@H](CN(C)S(=O)(=O)c2cccs2)[C@@H](C)CN([C@@H](C)CO)C3=O)cc1 | inactive |

| SMILES | cytotoxicity call |
| --- | --- |
| CN1CCN(C(=O)C[C@@H]2CC[C@@H]3[C@H](COc4ccc(NC(=O)c5cscn5)cc4C(=O)N3C)O2)CC1 | inactive |
| Cc1noc(C)c1S(=O)(=O)Nc1ccc2c(c1)C(=O)N([C@@H](C)CO)C[C@@H](C)[C@H](CN(C)C(=O)NC(C)C)O2 | inactive |
| CO[C@@H]1CN(C)C(=O)c2cc(NC(=O)Nc3ccccc3F)ccc2OC[C@@H](C)N(Cc2ccccc2C(=O)O)C[C@@H]1C | inactive |
| Nc1cccc(-n2cc(CCC(=O)NO)nn2)c1 | inactive |
| Cc1cc(C(=O)Nc2cccc3c2O[C@H](CN(C)Cc2ccc4c(c2)OCO4)[C@@H](C)CN([C@@H](C)CO)C3=O)n(C)n1 | inactive |
| C[C@@H]1CN([C@@H](C)CO)C(=O)Cc2cc(NC(=O)Nc3ccc(F)cc3)ccc2O[C@@H]1CN(C)CC1CCCCC1 | inactive |
| C[N+](C)(CCOc1ccccc1)Cc1ccccc1.O=C(O)c1cc2ccccc2c(Br)c1O | inactive |
| CCCC#Cc1cnc2c(c1)C(=O)N([C@H](C)CO)C[C@H](C)[C@@H](CN(C)C(=O)c1ccc3c(c1)OCO3)O2 | inactive |
| O=C1c2cccc(O)c2C(=O)c2c(O)cccc21 | inactive |
| C[C@H]1CN([C@@H](C)CO)C(=O)Cc2cc(NS(=O)(=O)c3ccccc3)ccc2O[C@@H]1CN(C)Cc1ccc(Oc2ccccc2)cc1 | active |
| COc1ccc(S(=O)(=O)Nc2ccc3c(c2)CC(=O)N([C@@H](C)CO)C[C@@H](C)[C@@H](CN(C)Cc2ccc(Cl)c(Cl)c2)O3)cc1 | active |
| Cc1noc(C)c1NC(=O)Nc1ccc2c(c1)C(=O)N([C@H](C)CO)C[C@@H](C)[C@@H](CN(C)Cc1ccccc1)OCCCC[C@@H](C)O2 | inactive |
| CCCN1C[C@H](C(=O)O)CCC1=O | inactive |
| COc1ccc2c3c(ccc2c1)-c1[nH]c2ccccc2c1CC3 | inactive |
| c1ccc(CNc2ccc3c(ccc4c5ccccc5[nH]c34)n2)cc1 | active |
| COc1cc2nc(N3CCCN(Cc4ccccc4)CC3)nc(Nc3ccc(F)c(Cl)c3)c2cc1OC | active |
| COCC(=O)N(C)C[C@@H]1Oc2cc(C#CC(C)(C)O)ccc2S(=O)(=O)N([C@H](C)CO)C[C@H]1C | inactive |
| COc1cccc(CNC(=O)c2cc3c(c(-c4cccc(-c5ccc(C#N)cc5)c4)n2)[C@H](CCO)N([S@@](=O)C(C)(C)C)C3)c1 | inactive |
| CCCN(C)C[C@H]1OCCCC[C@@H](C)Oc2ccc(NC(=O)Nc3ccc(F)cc3)cc2C(=O)N([C@@H](C)CO)C[C@H]1C | inactive |
| CS(=O)(=O)N1[C@@H]2c3ccc(-c4ccc(F)cc4)c(=O)n3C[C@@H]2[C@@H](CO)[C@@H]1C(=O)O | inactive |
